Results: the supplement of paper PMC10849652
Targets with a hit are over-represented here; the source holds about 8,800 in all. About 0.5% of all pairs of compound and target were hits. Unmarked numbers belong to inactive results.

Tests used:
Test in all cases: log2 fold change, soluble protein after heating vs DMSO (PISA); higher = thermal stabilisation; K562 lysate, 10 uM; active = over 0.2 and 3.5 SD of the protein, either way, in both replicates (recomputed)
nilotinib = compound: Cc1cn(-c2cc(NC(=O)c3ccc(C)c(Nc4nccc(-c5cccnc5)n4)c3)cc(C(F)(F)F)c2)cn1 [nilotinib]
In short: (§1)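 Values give the log-two fold change in thermal stability against solvent controls, from duplicates. Crude K562 extract at 1 mg/mL protein, made by dounce homogenisation in PBS pH 7.4 with 1 mM MgCl2, was treated with 10 μM compound for 30 min. After 3 min heating across 48°C-58°C, aliquots were pooled, adjusted to 0.5% NP-40 at 4°C and centrifuged at 21,000xg for 90 min. The supernatant was measured by TMTpro 16plex LC-MS/MS with channel sums equalised.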

[1] = compound: Cc1nc(Nc2n[nH]c3c2CN(C(=O)N[C@H](CN(C)C)c2ccccc2)C3(C)C)c2sccc2n1
In short: as §1

dasatinib = compound: Cc1nc(Nc2ncc(C(=O)Nc3c(C)cccc3Cl)s2)cc(N2CCN(CCO)CC2)n1 [dasatinib]
In short: as §1

[2] = compound: Cc1ncc(-c2ccnc(Nc3ccc(S(C)(=O)=O)cc3)n2)n1C(C)C
In short: as §1

[3] = compound: Cn1cc(-c2ccc3c(c2)CCN3C(=O)Cc2cccc(C(F)(F)F)c2)c2c(N)ncnc21
In short: as §1

quisinostat = compound: Cn1cc(CNCC2CCN(c3ncc(C(=O)NO)cn3)CC2)c2ccccc21 [quisinostat]
In short: as §1

tipifarnib = compound: Cn1cncc1[C@@](N)(c1ccc(Cl)cc1)c1ccc2c(c1)c(-c1cccc(Cl)c1)cc(=O)n2C [tipifarnib]
In short: as §1

[4] = compound: NC(=O)Nc1cc(-c2cccc(F)c2)sc1C(=O)N[C@H]1CCCNC1
In short: as §1

[5] = compound: NC(=O)c1cnc(N[C@@H]2CCCC[C@@H]2N)nc1Nc1cccc(-n2nccn2)c1
In short: as §1

[6] = compound: NC1(c2ccc(-c3nc4ccn5c(=O)[nH]nc5c4cc3-c3ccccc3)cc2)CCC1
In short: as §1

[7] = compound: NCC(=O)Nc1ccc(-n2nc(C(F)(F)F)cc2-c2ccc3c(ccc4ccccc43)c2)cc1
In short: as §1

vorinostat = compound: O=C(CCCCCCC(=O)Nc1ccccc1)NO [vorinostat]
In short: as §1

silmitasertib = compound: O=C(O)c1ccc2c(c1)nc(Nc1cccc(Cl)c1)c1ccncc12 [silmitasertib]
In short: as §1

[8] = compound: O=C1NC(=O)C(c2cnc3ccccn23)=C1c1cn2c3c(cc(F)cc13)CN(C(=O)N1CCCCC1)CC2
In short: as §1

entospletinib = compound: c1cn2cc(-c3ccc4cn[nH]c4c3)nc(Nc3ccc(N4CCOCC4)cc3)c2n1 [entospletinib]
In short: as §1

## HEATR6 (UniProt Q6AI08)
Sequence of UniProt Q6AI08 (Q6AI08 whole entry, looked up): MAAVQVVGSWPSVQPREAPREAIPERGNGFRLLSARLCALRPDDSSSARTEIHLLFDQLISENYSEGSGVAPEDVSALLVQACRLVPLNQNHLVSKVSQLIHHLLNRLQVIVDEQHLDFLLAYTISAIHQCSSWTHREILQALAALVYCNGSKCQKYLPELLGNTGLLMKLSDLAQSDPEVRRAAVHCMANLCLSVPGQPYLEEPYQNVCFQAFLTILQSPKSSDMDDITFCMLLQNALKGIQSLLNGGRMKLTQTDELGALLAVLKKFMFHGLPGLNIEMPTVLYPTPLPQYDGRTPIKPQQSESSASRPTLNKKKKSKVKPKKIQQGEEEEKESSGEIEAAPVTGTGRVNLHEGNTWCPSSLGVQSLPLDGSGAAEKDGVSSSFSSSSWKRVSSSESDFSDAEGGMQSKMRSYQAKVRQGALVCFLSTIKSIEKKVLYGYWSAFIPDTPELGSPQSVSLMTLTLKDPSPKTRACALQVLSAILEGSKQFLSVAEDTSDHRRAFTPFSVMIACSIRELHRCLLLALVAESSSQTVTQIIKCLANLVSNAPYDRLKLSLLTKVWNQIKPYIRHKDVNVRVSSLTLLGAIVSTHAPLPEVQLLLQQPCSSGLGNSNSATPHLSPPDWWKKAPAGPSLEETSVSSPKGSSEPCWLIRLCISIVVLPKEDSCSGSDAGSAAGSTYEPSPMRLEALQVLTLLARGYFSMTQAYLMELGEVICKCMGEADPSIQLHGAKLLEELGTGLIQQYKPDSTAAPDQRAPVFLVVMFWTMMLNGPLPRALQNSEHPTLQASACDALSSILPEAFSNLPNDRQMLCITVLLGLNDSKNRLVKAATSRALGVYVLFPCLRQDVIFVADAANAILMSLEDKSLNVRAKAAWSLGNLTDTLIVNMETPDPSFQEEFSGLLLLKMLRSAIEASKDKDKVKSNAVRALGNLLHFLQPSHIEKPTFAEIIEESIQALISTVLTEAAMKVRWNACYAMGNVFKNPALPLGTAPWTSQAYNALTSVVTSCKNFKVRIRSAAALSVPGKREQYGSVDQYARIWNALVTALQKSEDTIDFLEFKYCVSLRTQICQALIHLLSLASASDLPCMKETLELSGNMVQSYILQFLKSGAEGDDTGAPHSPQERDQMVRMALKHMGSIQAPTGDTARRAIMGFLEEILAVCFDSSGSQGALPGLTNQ
nilotinib
  log2 fold change: -0.085
[1]
  log2 fold change: 0.022
dasatinib
  log2 fold change: -0.019
[2]
  log2 fold change: 0.022
[3]
  log2 fold change: 0
quisinostat
  log2 fold change: -0.008
tipifarnib
  log2 fold change: -0.06
[4]
  log2 fold change: 0.055
[5]
  log2 fold change: 0.041
[6]
  log2 fold change: 0.026
[7]
  log2 fold change: -0.005
vorinostat
  log2 fold change: -0.466 (active)
silmitasertib
  log2 fold change: 0.047
[8]
  log2 fold change: -0.026
entospletinib
  log2 fold change: 0

## HNRNPLL (UniProt Q8WVV9)
nilotinib
  log2 fold change: -0.031
[1]
  log2 fold change: 0.009
dasatinib
  log2 fold change: -0.019
[2]
  log2 fold change: 0.008
[3]
  log2 fold change: -0.001
quisinostat
  log2 fold change: -0.063
tipifarnib
  log2 fold change: -0.008
[4]
  log2 fold change: 0.001
[5]
  log2 fold change: 0.015
[6]
  log2 fold change: -0.013
[7]
  log2 fold change: 0.009
vorinostat
  log2 fold change: -0.653 (active)
silmitasertib
  log2 fold change: 0.035
[8]
  log2 fold change: 0.004
entospletinib
  log2 fold change: 0.034

## GSE1 (UniProt Q14687)
nilotinib
  log2 fold change: -0.017
[1]
  log2 fold change: 0.007
dasatinib
  log2 fold change: -0.064
[2]
  log2 fold change: 0.036
[3]
  log2 fold change: -0.005
quisinostat
  log2 fold change: -0.093
tipifarnib
  log2 fold change: -0.02
[4]
  log2 fold change: 0.059
[5]
  log2 fold change: 0.012
[6]
  log2 fold change: 0.029
[7]
  log2 fold change: 0.029
vorinostat
  log2 fold change: -0.286 (active)
silmitasertib
  log2 fold change: -0.006
[8]
  log2 fold change: -0.006
entospletinib
  log2 fold change: -0.017

## IGF2BP2 (UniProt Q9Y6M1)
Sequence of UniProt Q9Y6M1 (Q9Y6M1 whole entry, looked up): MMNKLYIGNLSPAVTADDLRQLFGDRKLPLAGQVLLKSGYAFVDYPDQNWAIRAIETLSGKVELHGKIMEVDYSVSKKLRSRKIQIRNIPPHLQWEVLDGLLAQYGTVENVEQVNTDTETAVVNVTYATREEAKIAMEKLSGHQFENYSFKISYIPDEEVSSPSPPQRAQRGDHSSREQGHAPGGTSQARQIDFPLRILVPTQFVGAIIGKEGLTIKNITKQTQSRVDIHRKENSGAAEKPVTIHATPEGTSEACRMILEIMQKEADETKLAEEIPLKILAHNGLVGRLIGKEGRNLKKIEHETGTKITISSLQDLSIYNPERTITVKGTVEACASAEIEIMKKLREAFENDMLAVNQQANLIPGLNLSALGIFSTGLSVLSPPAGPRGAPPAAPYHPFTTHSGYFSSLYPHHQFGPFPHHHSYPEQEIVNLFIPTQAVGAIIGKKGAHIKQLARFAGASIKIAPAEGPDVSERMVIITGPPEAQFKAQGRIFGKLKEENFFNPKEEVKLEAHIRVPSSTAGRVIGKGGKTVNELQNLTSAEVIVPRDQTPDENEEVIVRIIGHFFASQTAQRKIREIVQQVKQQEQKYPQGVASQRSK
nilotinib
  log2 fold change: -0.051
[1]
  log2 fold change: 0.008
dasatinib
  log2 fold change: -0.055
[2]
  log2 fold change: -0.008
[3]
  log2 fold change: 0.031
quisinostat
  log2 fold change: 0.012
tipifarnib
  log2 fold change: 0.028
[4]
  log2 fold change: 0.06
[5]
  log2 fold change: 0.016
[6]
  log2 fold change: 0.019
[7]
  log2 fold change: -0.016
vorinostat
  log2 fold change: -0.239 (active)
silmitasertib
  log2 fold change: 0.088
[8]
  log2 fold change: 0
entospletinib
  log2 fold change: 0.026

## HMBOX1 isoform 5 (UniProt Q6NT76)
Sequence of UniProt Q6NT76 (Q6NT76 whole entry, looked up): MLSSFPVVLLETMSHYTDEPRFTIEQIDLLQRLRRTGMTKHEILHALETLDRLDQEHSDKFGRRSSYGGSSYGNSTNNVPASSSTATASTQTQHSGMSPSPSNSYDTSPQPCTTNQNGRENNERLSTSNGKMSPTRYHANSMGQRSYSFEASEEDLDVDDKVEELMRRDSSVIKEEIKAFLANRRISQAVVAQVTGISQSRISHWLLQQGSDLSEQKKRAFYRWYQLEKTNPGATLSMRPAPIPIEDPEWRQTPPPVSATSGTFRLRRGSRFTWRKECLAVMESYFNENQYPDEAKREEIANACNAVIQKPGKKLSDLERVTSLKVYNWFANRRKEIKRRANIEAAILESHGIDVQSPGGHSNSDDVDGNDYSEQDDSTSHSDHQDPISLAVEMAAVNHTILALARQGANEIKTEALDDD
nilotinib
  log2 fold change: 0.186
[1]
  log2 fold change: -0.038
dasatinib
  log2 fold change: -0.034
[2]
  log2 fold change: 0.078
[3]
  log2 fold change: 0.024
quisinostat
  log2 fold change: -0.008
tipifarnib
  log2 fold change: 0.077
[4]
  log2 fold change: 0.001
[5]
  log2 fold change: 0.041
[6]
  log2 fold change: -0.055
[7]
  log2 fold change: 0.004
vorinostat
  log2 fold change: 0.093
silmitasertib
  log2 fold change: 0.025
[8]
  log2 fold change: 0.02
entospletinib
  log2 fold change: -0.063

## HECTD3 (UniProt Q5T447)
nilotinib
  log2 fold change: -0.004
[1]
  log2 fold change: 0.041
dasatinib
  log2 fold change: -0.016
[2]
  log2 fold change: -0.012
[3]
  log2 fold change: 0.006
quisinostat
  log2 fold change: 0.026
tipifarnib
  log2 fold change: 0.059
[4]
  log2 fold change: 0.05
[5]
  log2 fold change: 0.003
[6]
  log2 fold change: 0.056
[7]
  log2 fold change: -0.015
vorinostat
  log2 fold change: -0.253 (active)
silmitasertib
  log2 fold change: 0.109
[8]
  log2 fold change: -0.02
entospletinib
  log2 fold change: 0.022

## KDM5C (UniProt P41229)
Sequence of UniProt P41229 (P41229 whole entry, looked up): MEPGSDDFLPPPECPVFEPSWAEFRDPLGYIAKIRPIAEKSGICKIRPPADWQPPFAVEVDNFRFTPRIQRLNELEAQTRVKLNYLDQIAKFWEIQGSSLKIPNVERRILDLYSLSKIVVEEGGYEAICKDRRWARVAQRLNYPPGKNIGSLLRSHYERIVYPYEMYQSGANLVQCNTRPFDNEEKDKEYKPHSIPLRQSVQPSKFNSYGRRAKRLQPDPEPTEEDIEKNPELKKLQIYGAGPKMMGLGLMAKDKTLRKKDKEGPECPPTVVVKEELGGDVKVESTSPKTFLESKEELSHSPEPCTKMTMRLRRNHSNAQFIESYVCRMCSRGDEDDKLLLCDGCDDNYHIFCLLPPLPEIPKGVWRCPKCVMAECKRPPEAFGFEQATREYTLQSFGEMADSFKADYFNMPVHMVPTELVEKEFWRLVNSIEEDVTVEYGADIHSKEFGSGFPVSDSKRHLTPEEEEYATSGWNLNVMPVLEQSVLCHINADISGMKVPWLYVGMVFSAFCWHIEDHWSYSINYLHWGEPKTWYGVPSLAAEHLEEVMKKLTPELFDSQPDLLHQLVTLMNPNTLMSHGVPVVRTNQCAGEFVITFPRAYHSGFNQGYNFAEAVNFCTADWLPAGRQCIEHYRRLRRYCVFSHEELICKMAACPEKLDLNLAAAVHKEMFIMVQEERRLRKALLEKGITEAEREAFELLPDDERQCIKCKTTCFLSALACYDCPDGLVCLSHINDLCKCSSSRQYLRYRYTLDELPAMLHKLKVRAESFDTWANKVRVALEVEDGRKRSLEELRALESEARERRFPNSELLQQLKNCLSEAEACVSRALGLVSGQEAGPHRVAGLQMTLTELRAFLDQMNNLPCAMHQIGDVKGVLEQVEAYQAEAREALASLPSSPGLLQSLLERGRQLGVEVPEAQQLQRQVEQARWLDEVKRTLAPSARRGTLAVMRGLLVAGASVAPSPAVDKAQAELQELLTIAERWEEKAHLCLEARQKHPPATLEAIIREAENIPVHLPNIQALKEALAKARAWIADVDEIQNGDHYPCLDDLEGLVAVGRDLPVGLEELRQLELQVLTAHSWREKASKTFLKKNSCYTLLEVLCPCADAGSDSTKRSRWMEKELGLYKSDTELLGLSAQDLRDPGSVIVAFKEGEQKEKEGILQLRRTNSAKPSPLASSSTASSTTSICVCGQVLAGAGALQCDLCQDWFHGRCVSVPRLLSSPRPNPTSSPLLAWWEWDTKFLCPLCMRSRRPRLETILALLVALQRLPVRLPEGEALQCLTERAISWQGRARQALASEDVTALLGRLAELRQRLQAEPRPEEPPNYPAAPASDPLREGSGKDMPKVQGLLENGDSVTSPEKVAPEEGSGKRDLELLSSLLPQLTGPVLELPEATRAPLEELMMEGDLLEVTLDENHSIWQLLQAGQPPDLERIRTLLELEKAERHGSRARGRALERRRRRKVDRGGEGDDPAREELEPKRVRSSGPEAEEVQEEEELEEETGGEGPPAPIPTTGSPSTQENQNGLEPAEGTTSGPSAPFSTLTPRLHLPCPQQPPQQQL
nilotinib
  log2 fold change: -0.021
[1]
  log2 fold change: -0.005
dasatinib
  log2 fold change: -0.032
[2]
  log2 fold change: 0.022
[3]
  log2 fold change: 0.033
quisinostat
  log2 fold change: -0.084
tipifarnib
  log2 fold change: 0.037
[4]
  log2 fold change: 0.032
[5]
  log2 fold change: -0.037
[6]
  log2 fold change: -0.032
[7]
  log2 fold change: 0.039
vorinostat
  log2 fold change: -0.282 (active)
silmitasertib
  log2 fold change: 0.015
[8]
  log2 fold change: 0
entospletinib
  log2 fold change: 0.003

## IGF2BP3 (UniProt O00425)
Sequence of UniProt O00425 (O00425 whole entry, looked up): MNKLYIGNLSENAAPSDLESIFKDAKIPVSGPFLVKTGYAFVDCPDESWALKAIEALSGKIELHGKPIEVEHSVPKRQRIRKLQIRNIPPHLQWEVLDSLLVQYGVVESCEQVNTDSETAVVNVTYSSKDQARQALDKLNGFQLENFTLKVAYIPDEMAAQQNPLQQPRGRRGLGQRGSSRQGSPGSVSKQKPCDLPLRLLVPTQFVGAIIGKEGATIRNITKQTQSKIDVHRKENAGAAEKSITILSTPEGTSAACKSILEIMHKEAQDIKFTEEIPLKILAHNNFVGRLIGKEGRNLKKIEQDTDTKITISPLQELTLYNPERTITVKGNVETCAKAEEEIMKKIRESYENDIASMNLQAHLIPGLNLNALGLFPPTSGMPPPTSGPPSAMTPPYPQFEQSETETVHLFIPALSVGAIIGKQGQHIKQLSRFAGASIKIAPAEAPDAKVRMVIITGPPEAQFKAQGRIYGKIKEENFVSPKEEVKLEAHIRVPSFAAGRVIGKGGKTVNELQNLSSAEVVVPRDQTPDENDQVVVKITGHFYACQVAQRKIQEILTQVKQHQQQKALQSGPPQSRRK
nilotinib
  log2 fold change: -0.046
[1]
  log2 fold change: 0.008
dasatinib
  log2 fold change: -0.035
[2]
  log2 fold change: 0.006
[3]
  log2 fold change: 0.063
quisinostat
  log2 fold change: -0.045
tipifarnib
  log2 fold change: 0.008
[4]
  log2 fold change: 0.039
[5]
  log2 fold change: 0.013
[6]
  log2 fold change: -0.027
[7]
  log2 fold change: -0.012
vorinostat
  log2 fold change: -0.305 (active)
silmitasertib
  log2 fold change: 0.025
[8]
  log2 fold change: 0
entospletinib
  log2 fold change: 0.006

## GLB1 (UniProt P16278)
Sequence of UniProt P16278 (P16278 whole entry, looked up): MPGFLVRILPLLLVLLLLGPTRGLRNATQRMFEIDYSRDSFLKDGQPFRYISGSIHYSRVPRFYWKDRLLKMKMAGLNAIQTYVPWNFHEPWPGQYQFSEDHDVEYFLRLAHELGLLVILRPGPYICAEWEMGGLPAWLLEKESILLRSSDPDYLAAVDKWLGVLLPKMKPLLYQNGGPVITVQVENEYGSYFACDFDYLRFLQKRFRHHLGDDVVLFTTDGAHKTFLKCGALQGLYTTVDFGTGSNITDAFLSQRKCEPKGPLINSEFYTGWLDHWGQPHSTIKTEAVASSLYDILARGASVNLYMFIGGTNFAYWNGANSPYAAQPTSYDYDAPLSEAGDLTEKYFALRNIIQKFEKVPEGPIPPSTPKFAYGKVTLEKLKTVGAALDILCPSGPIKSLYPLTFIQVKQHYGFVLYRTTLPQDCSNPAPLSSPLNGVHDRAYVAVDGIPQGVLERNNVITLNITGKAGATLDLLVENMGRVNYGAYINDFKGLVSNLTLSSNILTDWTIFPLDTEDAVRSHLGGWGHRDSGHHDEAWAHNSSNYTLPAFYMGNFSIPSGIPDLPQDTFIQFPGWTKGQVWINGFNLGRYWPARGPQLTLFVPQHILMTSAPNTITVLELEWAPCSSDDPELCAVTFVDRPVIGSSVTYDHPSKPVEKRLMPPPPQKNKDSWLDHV
nilotinib
  log2 fold change: -0.006
[1]
  log2 fold change: 0.03
dasatinib
  log2 fold change: -0.026
[2]
  log2 fold change: 0.023
[3]
  log2 fold change: 0.003
quisinostat
  log2 fold change: 0.03
tipifarnib
  log2 fold change: 0.017
[4]
  log2 fold change: -0.016
[5]
  log2 fold change: -0.011
[6]
  log2 fold change: -0.022
[7]
  log2 fold change: 0.003
vorinostat
  log2 fold change: -0.013
silmitasertib
  log2 fold change: -0.03
[8]
  log2 fold change: -0.043
entospletinib
  log2 fold change: -0.018
